Test results as given in paper PMC12136788.
Numbering of substitutions follows the chain as printed. Whole data set: some 5,800 sequences, median “enrichment r” near 0.54, cut for the highest 2% near 16. The full list was thinned out, with the highest values kept by preference.

B1: chr22:41636480:41636706:+|CDS|ENSG00000196419|unk|FALSE|unique (ssRNA)
RNA: GGGAGUUCUACAGUCCGACGAUCAUGGGCCACGGAUCUGACUACUCACUCAGUGAAGUGCUGUGGGUCUGUGCCAACCUCUUUAGUGAUGUCCAAUUCAAGAUGAGUCAUAAGAGGAUCAUGCUGUUCACCAAUGAAGACAACCAACAGAGGAUUGAGCAUCA
B2: chr1:223774945:223775046:+|3pUTR|ENSG00000162909|msi1|total|mutant (ssRNA)
RNA: GGGAGUUCUACAGUCCGACGAUCAAAUACACUUUGUAUCUGGACCUCAAAAUUAUGGGAACAUUUACUUAAACGGAUGAUCACCGCUGAAAAUAAUGAUACUGUCAAUUUGAGACCGCAGAAGUUUCACACAUCAAAGUAAAACAACAGAGGAUUGAGCAUCA
B3: chr2:108783740:108783841:+|CDS_3pUTR|ENSG00000153201|msi1_unk|FALSE|overlapping (ssRNA)
RNA: GGGAGUUCUACAGUCCGACGAUCCAAUAAUUCUCAAUUUGUUAUAACACUGAAGAAAGCAGAACAUUUGGACUUUAAGCAUGUAGUAUUUGGGUUUGUUAAGGAUGGCAUGGAUACUGUGAAAAAGAUUGAAUCAUUUGGUUCCAACAGAGGAUUGAGCAUCA
B4: chr16:61647241:61654101:-|three_prime_utr|ENSG00000150394|control|control|control (ssRNA)
RNA: GGGAGUUCUACAGUCCGACGAUCAAAGAAACUUGACAGUGGAUUAUAAAUAAAUCACUGGAACUGAGCAUUCUGUAAUAUUCUAGGGUCACUCCCCUUAGAUACAACCAAUGUGGCUAUUUGUUUUAGAGGCAAGUUUAGCACCAACAGAGGAUUGAGCAUCA
B5: chr1:62864655:62864756:+|3pUTR|ENSG00000125703|unk|FALSE|unique (ssRNA)
RNA: GGGAGUUCUACAGUCCGACGAUCUUUGUUAACUGUGAUAUGCAUACACUUAUAUAAGCAGAAUUAUGAGUUAAAGUAAUACUUAGCAAUAUGAUUUUAUAAUGGCUCCUCAUUAUGCUUGCUGUUGAACCUUUUAUGAGGAGUCAACAGAGGAUUGAGCAUCA
B6: ENSG00000070961:be:win_6051|3pUTR|ENSG00000070961|bound_else_gene|NA|bound_elsewhere_windowed (ssRNA)
RNA: GGGAGUUCUACAGUCCGACGAUCCAGAAAUUUCCAGAGCAUUAUGUAGGUAGAAAAAAAUGCAAGCAAGCUGUUAAAGAUCUUGGAUCCCAUUAUAUAGUAUGUAUAGCUGAAAUCUGUAAUUCAAUCACUUUUUCUCUUUUACAACAGAGGAUUGAGCAUCA
B7: chr3:97755980:97756081:+|3pUTR|ENSG00000080224|unk|FALSE|unique (ssRNA)
RNA: GGGAGUUCUACAGUCCGACGAUCUAAUUAAAAAUCUCUUUCCUACCUUUAGUAAUUUGUAGGAUGAACUGUAUGCAUUUAGAUAGAAAUUGCUUUUGUUAAAUUUACAUUUAAACACAUCUUCAUUCACUUAGAGAAGCCAUACAACAGAGGAUUGAGCAUCA
B8: chr8:74853834:74853946:+|3pUTR|ENSG00000137558|unk|total|mutant (ssRNA)
RNA: GGGAGUUCUACAGUCCGACGAUCAAGUGCUUUUUUUUUUCUGAAUUAAUCCGGUAUUGGUAAAAUAUAUUUUUAAAUUCCGUCCGCUUUAUAAACACAAUCCGAAUUACAAUUAAUUAACAGAGGUAUAAUUGUCUCACUUUCCAACAGAGGAUUGAGCAUCA
B9: chr3:62294137:62294238:+|3pUTR|ENSG00000144724|msi1|FALSE|unique (ssRNA)
RNA: GGGAGUUCUACAGUCCGACGAUCUGAGACCCUUUAGUUAUUCUCCAUUAAUGCUUCUUAGUUUGUAAUACCAUACCUCACAGUAGGUAGAAGAAUGAAAACUUCUGCAGGUGUGUAAUUUUGAAACUAGUCCUCUAAAAAUUCCAACAGAGGAUUGAGCAUCA
B10: chr3:97755980:97756081:+|3pUTR|ENSG00000080224|unk|total|mutant (ssRNA)
RNA: B7 RNA with U49C, A50C, U59C, A60C, U79C, A80C, U83C, A84C, U131C, A132C
B11: chr8:42175503:42175666:-|3pUTR|ENSG00000104368|msi1|FALSE|unique (ssRNA)
RNA: GGGAGUUCUACAGUCCGACGAUCAUGAAAGCAUGUCUCAAUAGUAAAAGAUAACAAGAUCUUUCAGGAAAGACGGAUUGCAUUAGAAAUAGACAGUAUAUUUAUAGUCACAAGAGCCCAGCAGGGCCUCAAAGUUGGGGCAGGCAACAGAGGAUUGAGCAUCA
B12: chr8:74853834:74853946:+|3pUTR|ENSG00000137558|unk|FALSE|unique (ssRNA)
RNA: B8 RNA with C50U, C51A, C79U, C80A, C83U, C84A, C101U, C102A
B13: chr8:42175503:42175666:-|3pUTR|ENSG00000104368|msi1|total|mutant (ssRNA)
RNA: B11 RNA with U41C, A42C, U83C, A84C, U89C, A90C, U104C, A105C
B14: chr12:123662440:123662541:+|3pUTR|ENSG00000111358|unk|FALSE|unique (ssRNA)
RNA: GGGAGUUCUACAGUCCGACGAUCAAUGGAAAUCACAAUUUUAAGUCUAGGAAAUAAAGUAUUAUAUAUACUUUCAAACAAGCUAGCAAGGCUUUUAUUAUUACUUUUUUAUUUGAAAUAUCUUAUAUAUUUGGUUAGUUCUGUCAACAGAGGAUUGAGCAUCA
B15: ENSG00000070961:be:win_6001|3pUTR|ENSG00000070961|bound_else_gene|NA|bound_elsewhere_windowed (ssRNA)
RNA: GGGAGUUCUACAGUCCGACGAUCCAAGACAUGCUUAGUGUGUAUUUCUCUCUUUGAGACACUGUAAUUUCUACCAGAAAUUUCCAGAGCAUUAUGUAGGUAGAAAAAAAUGCAAGCAAGCUGUUAAAGAUCUUGGAUCCCAUUCAACAGAGGAUUGAGCAUCA
B16: chr6:145382534:145384023:-|three_prime_utr|ENSG00000112425|control|control|control (ssRNA)
RNA: GGGAGUUCUACAGUCCGACGAUCUCAACAUGAUUUAACAGAUCUAUAUGUUAAAGGAGAAAAAGAUAUGUGGAUGCUAUCAAUAGUAGCUGAAAAGCAUUUUCAGAAAUCUGUAAGUAGAGGAAAUGUAUUCAUAUGUUUCUACAACAGAGGAUUGAGCAUCA
B17: chr12:89642165:89642281:-|CDS|ENSG00000070961|unk|total|mutant (ssRNA)
RNA: GGGAGUUCUACAGUCCGACGAUCGCCAAAAACCUUUCUUCAAUCCGUAUGGGAAGCAUUACAAGAUGUCACUUUAAUUAUAUCCGAAAUUGCAGCCACCGUAUCAUUGGGCCUUUCUUUUUAUCAGCCUCCAGAAGGGGAUAACAACAGAGGAUUGAGCAUCA

Each binder was assayed against MSI1 full-length (mouse, UniProt Q61474 1-362) (assay: nsRBNS (natural sequence RNA bind-n-seq); RBNS binding buffer (assumed for nsRBNS): 25 mM Tris pH 7.5, 150 mM KCl, 3 mM MgCl2, 0.01% Triton X-100, 500 ug/ml BSA, 20 U/ml SUPERase-In, 4 C; UNK is unkempt and MSI1 is Musashi-1; names of the RNAs are library labels; protein concentration not given here; high values mean tight binding).
Sequence of MSI1 full-length (Q61474 whole entry): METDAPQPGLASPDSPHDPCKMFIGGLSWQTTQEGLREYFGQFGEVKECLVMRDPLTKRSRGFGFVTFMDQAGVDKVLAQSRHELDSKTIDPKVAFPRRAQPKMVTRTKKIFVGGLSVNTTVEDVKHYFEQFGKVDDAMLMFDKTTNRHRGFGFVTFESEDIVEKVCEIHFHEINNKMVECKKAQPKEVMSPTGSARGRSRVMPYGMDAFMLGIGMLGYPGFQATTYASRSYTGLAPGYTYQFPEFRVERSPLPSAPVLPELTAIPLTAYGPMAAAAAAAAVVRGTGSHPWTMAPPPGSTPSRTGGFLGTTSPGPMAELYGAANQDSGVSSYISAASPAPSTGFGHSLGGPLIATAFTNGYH
Work on B1 yielded a binding signal of 0.384 enrichment R.
Binder B2 has a binding signal of 0.211 enrichment R.
Work on B3 yielded a binding signal of 0.864 enrichment R.
B4 was tested, and the binding signal was 1.27 enrichment R.
Work on B5 yielded a binding signal of 0.957 enrichment R.
With B6 the binding signal was 37.4 enrichment R.
For B7, the binding signal was 19.4 enrichment R.
Binder B8 has a binding signal of 1.6 enrichment R.
With B9 the binding signal was 8.1 enrichment R.
B10 showed a binding signal of 1.21 enrichment R.
With B11 the binding signal was 41.9 enrichment R.
B12 gave a binding signal of 47.1 enrichment R.
Binder B13 has a binding signal of 0.44 enrichment R.
Work on B14 yielded a binding signal of 12.8 enrichment R.
Work on B15 yielded a binding signal of 0.464 enrichment R.
With B16 the binding signal was 1.04 enrichment R.
B17 gave a binding signal of 0.453 enrichment R.
